# Assay results taken from article PMC11006913.
# Changes are numbered by the printed parent chain.
# Key:
# Assay in all cases: PBM; 200 nM protein, PBS
# Conditions in all cases: dsDNA, one strand shown
# HOXA7 [1] = biological target: HOXA7 (Homo sapiens, UniProt P31268 116-202)
# HOXA2 [2] = biological target: HOXA2 (Homo sapiens, UniProt O43364 129-215, R185T)
# NKX2-6 = biological target: T1, NKX2-6 (Homo sapiens, UniProt A6NCS4 118-204, R150C)
# T1 sequence: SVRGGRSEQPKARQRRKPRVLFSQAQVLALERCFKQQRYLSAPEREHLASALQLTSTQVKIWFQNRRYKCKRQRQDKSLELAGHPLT
# HOXA2 [3] = biological target: HOXA2 (Homo sapiens, UniProt O43364 129-215, R185K)
# Sequence of HOXA2 (Homo sapiens, UniProt O43364 129-215, R185K) (O43364 129-215 R185K): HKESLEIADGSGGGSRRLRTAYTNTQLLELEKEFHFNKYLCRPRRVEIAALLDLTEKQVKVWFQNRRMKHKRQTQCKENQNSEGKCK
# HOXA2 [4] = biological target: HOXA2 (Homo sapiens, UniProt O43364 129-215, Y150S)
# Sequence of HOXA2 (Homo sapiens, UniProt O43364 129-215, Y150S) (O43364 129-215 Y150S): as the sequence (O43364 129-215 R185K) above, with Y22S, K57R counted along it
# HOXA7 [5] = biological target: HOXA7 (Homo sapiens, UniProt P31268 116-202, W177C)
# Sequence of HOXA7 (Homo sapiens, UniProt P31268 116-202, W177C) (P31268 116-202 W177C): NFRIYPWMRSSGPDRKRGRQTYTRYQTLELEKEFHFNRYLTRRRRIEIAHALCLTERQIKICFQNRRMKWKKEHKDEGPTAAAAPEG
# HOXA2 [6] = biological target: HOXA2 (Homo sapiens, UniProt O43364 129-215)
# Sequence of HOXA2 (Homo sapiens, UniProt O43364 129-215) (O43364 129-215): as the sequence (O43364 129-215 R185K) above, with K57R counted along it
# PRRX1 [7] = biological target: PRRX1 (Homo sapiens, UniProt P54821 80-166, F113S)
# Sequence of PRRX1 (Homo sapiens, UniProt P54821 80-166, F113S) (P54821 80-166 F113S): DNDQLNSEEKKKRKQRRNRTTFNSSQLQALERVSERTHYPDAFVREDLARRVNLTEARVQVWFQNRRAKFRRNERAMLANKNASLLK
# PITX2 = PITX2 (Homo sapiens, UniProt Q99697 72-157)
# CRX = CRX (Homo sapiens, UniProt O43186 26-111, R41L)
# Sequence of CRX (O43186 26-111 R41L): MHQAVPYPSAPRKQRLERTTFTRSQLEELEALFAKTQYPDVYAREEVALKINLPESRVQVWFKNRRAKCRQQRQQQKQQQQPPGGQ
# PRRX1 [8] = biological target: PRRX1 (Homo sapiens, UniProt P54821 80-166)
# Sequence of PRRX1 (Homo sapiens, UniProt P54821 80-166) (P54821 80-166): as the sequence (P54821 80-166 F113S) above, with S34F counted along it
# MSX2 [9] = biological target: MSX2 (Homo sapiens, UniProt P35548 130-214, R199I)
# Sequence of MSX2 (Homo sapiens, UniProt P35548 130-214, R199I) (P35548 130-214 R199I): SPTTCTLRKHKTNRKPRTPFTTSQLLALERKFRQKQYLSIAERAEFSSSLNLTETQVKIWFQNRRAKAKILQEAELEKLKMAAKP
# MSX2 [10] = biological target: MSX2 (Homo sapiens, UniProt P35548 130-214)
# Sequence of MSX2 (Homo sapiens, UniProt P35548 130-214) (P35548 130-214): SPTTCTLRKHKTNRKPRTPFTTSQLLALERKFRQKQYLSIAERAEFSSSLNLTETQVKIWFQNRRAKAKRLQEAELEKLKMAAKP
# MSX2 [11] = biological target: MSX2 (Homo sapiens, UniProt P35548 130-214, F161Y)
# Sequence of MSX2 (Homo sapiens, UniProt P35548 130-214, F161Y) (P35548 130-214 F161Y): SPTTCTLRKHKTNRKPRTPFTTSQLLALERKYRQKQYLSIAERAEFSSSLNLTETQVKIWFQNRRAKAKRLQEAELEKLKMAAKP
# PAX4 [12] = biological target: T2, PAX4 (Homo sapiens, UniProt O43316 9-242, R200K)
# T2 sequence: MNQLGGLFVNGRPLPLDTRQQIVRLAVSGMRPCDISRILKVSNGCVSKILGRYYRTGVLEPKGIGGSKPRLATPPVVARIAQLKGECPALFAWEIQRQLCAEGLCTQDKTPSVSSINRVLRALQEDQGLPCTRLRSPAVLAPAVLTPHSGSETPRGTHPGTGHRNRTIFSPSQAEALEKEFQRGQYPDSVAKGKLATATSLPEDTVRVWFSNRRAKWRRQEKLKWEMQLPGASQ
# PAX4 [13] = biological target: T3, PAX4 (Homo sapiens, UniProt O43316 9-242)
# T3 sequence: T2 sequence with K192R
# PAX4 [14] = biological target: T4, PAX4 (Homo sapiens, UniProt O43316 9-242, R200Q)
# T4 sequence: T2 sequence with K192Q
# PAX4 [15] = biological target: T5, PAX4 (Homo sapiens, UniProt O43316 9-242, F177V)
# T5 sequence: T2 sequence with F169V, K192R
# PAX4 [16] = biological target: T6, PAX4 (Homo sapiens, UniProt O43316 9-242, F177Y)
# T6 sequence: T2 sequence with F169Y, K192R
# PAX4 [17] = biological target: T7, PAX4 (Homo sapiens, UniProt O43316 9-242, R227W)
# T7 sequence: T2 sequence with K192R, R219W
# HOXB6 = HOXB6 (Homo sapiens, UniProt P17509 132-218, K202E)
# Sequence of HOXB6 (P17509 132-218 K202E): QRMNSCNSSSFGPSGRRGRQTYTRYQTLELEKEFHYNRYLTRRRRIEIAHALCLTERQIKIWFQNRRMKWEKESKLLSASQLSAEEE
# ALX4 [18] = biological target: ALX4 (Homo sapiens, UniProt Q9H161 200-286)
# Sequence of ALX4 (Homo sapiens, UniProt Q9H161 200-286) (Q9H161 200-286): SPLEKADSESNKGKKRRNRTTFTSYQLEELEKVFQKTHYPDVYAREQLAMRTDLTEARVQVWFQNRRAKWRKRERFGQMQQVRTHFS
# ALX4 [19] = biological target: ALX4 (Homo sapiens, UniProt Q9H161 200-286, Q225E)
# Sequence of ALX4 (Homo sapiens, UniProt Q9H161 200-286, Q225E) (Q9H161 200-286 Q225E): as the sequence (Q9H161 200-286) above, with Q26E counted along it
# VAX1 [20] = biological target: VAX1 (Homo sapiens, UniProt Q5SQQ9 86-172)
# Sequence of VAX1 (Homo sapiens, UniProt Q5SQQ9 86-172) (Q5SQQ9 86-172): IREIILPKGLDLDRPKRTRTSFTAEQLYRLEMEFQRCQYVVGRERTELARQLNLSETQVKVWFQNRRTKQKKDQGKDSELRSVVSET
# VAX1 [21] = biological target: VAX1 (Homo sapiens, UniProt Q5SQQ9 86-172, T142I)
# Sequence of VAX1 (Homo sapiens, UniProt Q5SQQ9 86-172, T142I) (Q5SQQ9 86-172 T142I): as the sequence (Q5SQQ9 86-172) above, with T57I counted along it
# VAX1 [22] = biological target: VAX1 (Homo sapiens, UniProt Q5SQQ9 86-172, K157R)
# Sequence of VAX1 (Homo sapiens, UniProt Q5SQQ9 86-172, K157R) (Q5SQQ9 86-172 K157R): as the sequence (Q5SQQ9 86-172) above, with K72R counted along it
# Sequence of HOXA7 (Homo sapiens, UniProt P31268 116-202) (P31268 116-202): as the sequence (P31268 116-202 W177C) above, with C62W counted along it
# Sequence of HOXA2 (Homo sapiens, UniProt O43364 129-215, R185T) (O43364 129-215 R185T): as the sequence (O43364 129-215 R185K) above, with K57T counted along it
sequence,measurement,setting,value
CCAGCTGG,binding signal,HOXA7 [1],"8.23 upbm affinity estimate (log intensity, higher = more binding, comparable within an allelic series)"
same,binding signal,HOXA2 [2],"7.34 upbm affinity estimate (log intensity, higher = more binding, comparable within an allelic series)"
same,binding signal,NKX2-6,"9.68 upbm affinity estimate (log intensity, higher = more binding, comparable within an allelic series)"
same,binding signal,HOXA2 [3],"10.4 upbm affinity estimate (log intensity, higher = more binding, comparable within an allelic series)"
same,binding signal,HOXA2 [4],"10.5 upbm affinity estimate (log intensity, higher = more binding, comparable within an allelic series)"
same,binding signal,HOXA7 [5],"8.36 upbm affinity estimate (log intensity, higher = more binding, comparable within an allelic series)"
same,binding signal,HOXA2 [6],"7.34 upbm affinity estimate (log intensity, higher = more binding, comparable within an allelic series)"
AAGATTAG,binding signal,HOXA7 [1],"9.43 upbm affinity estimate (log intensity, higher = more binding, comparable within an allelic series)"
same,binding signal,PRRX1 [7],"10.4 upbm affinity estimate (log intensity, higher = more binding, comparable within an allelic series)"
same,binding signal,PITX2,"12.4 upbm affinity estimate (log intensity, higher = more binding, comparable within an allelic series)"
same,binding signal,HOXA7 [5],"8.65 upbm affinity estimate (log intensity, higher = more binding, comparable within an allelic series)"
same,binding signal,CRX,"12.4 upbm affinity estimate (log intensity, higher = more binding, comparable within an allelic series)"
same,binding signal,PRRX1 [8],"12.3 upbm affinity estimate (log intensity, higher = more binding, comparable within an allelic series)"
CGGTGTCC,binding signal,HOXA7 [1],"8.41 upbm affinity estimate (log intensity, higher = more binding, comparable within an allelic series)"
same,binding signal,MSX2 [9],"9.36 upbm affinity estimate (log intensity, higher = more binding, comparable within an allelic series)"
same,binding signal,MSX2 [10],"9.29 upbm affinity estimate (log intensity, higher = more binding, comparable within an allelic series)"
same,binding signal,MSX2 [11],"9.3 upbm affinity estimate (log intensity, higher = more binding, comparable within an allelic series)"
same,binding signal,HOXA7 [5],"8.4 upbm affinity estimate (log intensity, higher = more binding, comparable within an allelic series)"
ATATTAGA,binding signal,HOXA7 [1],"9.95 upbm affinity estimate (log intensity, higher = more binding, comparable within an allelic series)"
same,binding signal,MSX2 [9],"11.1 upbm affinity estimate (log intensity, higher = more binding, comparable within an allelic series)"
same,binding signal,MSX2 [10],"11.8 upbm affinity estimate (log intensity, higher = more binding, comparable within an allelic series)"
same,binding signal,MSX2 [11],"11.5 upbm affinity estimate (log intensity, higher = more binding, comparable within an allelic series)"
same,binding signal,HOXA7 [5],"8.88 upbm affinity estimate (log intensity, higher = more binding, comparable within an allelic series)"
AATAACAT,binding signal,HOXA7 [1],"10.1 upbm affinity estimate (log intensity, higher = more binding, comparable within an allelic series)"
same,binding signal,HOXA2 [2],"9.56 upbm affinity estimate (log intensity, higher = more binding, comparable within an allelic series)"
same,binding signal,HOXA2 [3],"11.6 upbm affinity estimate (log intensity, higher = more binding, comparable within an allelic series)"
same,binding signal,HOXA2 [4],"10.9 upbm affinity estimate (log intensity, higher = more binding, comparable within an allelic series)"
same,binding signal,HOXA7 [5],"8.98 upbm affinity estimate (log intensity, higher = more binding, comparable within an allelic series)"
same,binding signal,HOXA2 [6],"9.63 upbm affinity estimate (log intensity, higher = more binding, comparable within an allelic series)"
CGTTGCTC,binding signal,HOXA7 [1],"8.49 upbm affinity estimate (log intensity, higher = more binding, comparable within an allelic series)"
same,binding signal,PAX4 [12],"9.58 upbm affinity estimate (log intensity, higher = more binding, comparable within an allelic series)"
same,binding signal,PAX4 [13],"9.38 upbm affinity estimate (log intensity, higher = more binding, comparable within an allelic series)"
same,binding signal,PAX4 [14],"9.57 upbm affinity estimate (log intensity, higher = more binding, comparable within an allelic series)"
same,binding signal,PAX4 [15],"9.52 upbm affinity estimate (log intensity, higher = more binding, comparable within an allelic series)"
same,binding signal,PAX4 [16],"9.55 upbm affinity estimate (log intensity, higher = more binding, comparable within an allelic series)"
same,binding signal,PAX4 [17],"9.55 upbm affinity estimate (log intensity, higher = more binding, comparable within an allelic series)"
same,binding signal,HOXA7 [5],"8.47 upbm affinity estimate (log intensity, higher = more binding, comparable within an allelic series)"
CATTATTA,binding signal,HOXA7 [1],"11.1 upbm affinity estimate (log intensity, higher = more binding, comparable within an allelic series)"
same,binding signal,HOXB6,"10 upbm affinity estimate (log intensity, higher = more binding, comparable within an allelic series)"
same,binding signal,HOXA7 [5],"8.89 upbm affinity estimate (log intensity, higher = more binding, comparable within an allelic series)"
ACCCAGCC,binding signal,HOXA7 [1],"8.44 upbm affinity estimate (log intensity, higher = more binding, comparable within an allelic series)"
same,binding signal,ALX4 [18],"8.13 upbm affinity estimate (log intensity, higher = more binding, comparable within an allelic series)"
same,binding signal,ALX4 [19],"8.18 upbm affinity estimate (log intensity, higher = more binding, comparable within an allelic series)"
same,binding signal,VAX1 [20],"7.07 upbm affinity estimate (log intensity, higher = more binding, comparable within an allelic series)"
same,binding signal,VAX1 [21],"7.26 upbm affinity estimate (log intensity, higher = more binding, comparable within an allelic series)"
same,binding signal,HOXA7 [5],"8.42 upbm affinity estimate (log intensity, higher = more binding, comparable within an allelic series)"
same,binding signal,VAX1 [22],"7 upbm affinity estimate (log intensity, higher = more binding, comparable within an allelic series)"
